Results filed as inconclusive are left out. Activity calls are given as the source filed them. The call rests on the fitted dose curve; in most records, active means well fitted curve in the direction sought with a large enough effect; inconclusive means small, poorly fitted or top-dose-only effect, or another doubt; inactive means no such curve, though single readings can be large; an effect the other way counts as inactive or inconclusive.
What was measured:
[1] = target: Glutaminase kidney isoform, mitochondrial (Homo sapiens) (UniProt O94925); assay: qHTS for Inhibitors of Glutaminase (GLS): LOPAC Validation (AID 624146);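 further: glutamate product detected by oxidase and peroxidase coupled Amplex red fluorescence gain; series mostly up to about 46 µM; nearly all actives have a fitted effect of over 60% in size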
Glutaminase kidney isoform, mitochondrial (Homo sapiens), sequence (O94925 whole entry, looked up, canonical isoform): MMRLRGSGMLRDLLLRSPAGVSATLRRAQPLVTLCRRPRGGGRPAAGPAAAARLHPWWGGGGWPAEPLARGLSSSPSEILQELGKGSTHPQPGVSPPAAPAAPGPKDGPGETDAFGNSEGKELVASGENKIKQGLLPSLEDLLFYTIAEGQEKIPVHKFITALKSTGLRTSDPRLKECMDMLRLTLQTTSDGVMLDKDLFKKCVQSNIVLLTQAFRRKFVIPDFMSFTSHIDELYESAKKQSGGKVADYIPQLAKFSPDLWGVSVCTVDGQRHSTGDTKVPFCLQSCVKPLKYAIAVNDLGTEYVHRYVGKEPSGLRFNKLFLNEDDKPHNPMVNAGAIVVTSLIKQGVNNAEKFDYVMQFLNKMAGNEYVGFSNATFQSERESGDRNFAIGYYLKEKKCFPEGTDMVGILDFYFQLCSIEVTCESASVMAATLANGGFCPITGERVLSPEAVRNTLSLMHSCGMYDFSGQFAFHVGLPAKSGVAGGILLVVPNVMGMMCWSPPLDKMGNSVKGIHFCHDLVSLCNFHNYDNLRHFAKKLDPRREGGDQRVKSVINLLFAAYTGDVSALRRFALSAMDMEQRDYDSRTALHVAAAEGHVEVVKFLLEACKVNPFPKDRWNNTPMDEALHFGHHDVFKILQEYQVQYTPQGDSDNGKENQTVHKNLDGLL
Method in brief: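 hKGA; 45 mM KH2PO4 pH 8.2 + 0.02% Tween-20; cpd via pin tool; 1 mM Gln soln; GluOx/HRP/Amplex Red; RT 30 min; fluor. t0 & final.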

[2] = qHTS of Trypanosoma Brucei Inhibitors: LOPAC Validation (AID 624147)
Method in brief: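 Activity of T. brucei pyruvate kinase was followed by Kinase-Glo Plus luminescence after the enzyme reacted 45 min at room temperature with 130 uM ADP (final) and substrate. Test compounds were added before ADP at multiple concentrations.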

[3] = target: Glucagon-like peptide 1 receptor (Homo sapiens) (UniProt P43220); assay: qHTS of GLP-1 Receptor Agonists: LOPAC Validation (AID 624148);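 further: luminescence from a luciferase reporter switched on by cAMP; higher luminescence signal means agonism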
Glucagon-like peptide 1 receptor (Homo sapiens), sequence (P43220 whole entry, looked up): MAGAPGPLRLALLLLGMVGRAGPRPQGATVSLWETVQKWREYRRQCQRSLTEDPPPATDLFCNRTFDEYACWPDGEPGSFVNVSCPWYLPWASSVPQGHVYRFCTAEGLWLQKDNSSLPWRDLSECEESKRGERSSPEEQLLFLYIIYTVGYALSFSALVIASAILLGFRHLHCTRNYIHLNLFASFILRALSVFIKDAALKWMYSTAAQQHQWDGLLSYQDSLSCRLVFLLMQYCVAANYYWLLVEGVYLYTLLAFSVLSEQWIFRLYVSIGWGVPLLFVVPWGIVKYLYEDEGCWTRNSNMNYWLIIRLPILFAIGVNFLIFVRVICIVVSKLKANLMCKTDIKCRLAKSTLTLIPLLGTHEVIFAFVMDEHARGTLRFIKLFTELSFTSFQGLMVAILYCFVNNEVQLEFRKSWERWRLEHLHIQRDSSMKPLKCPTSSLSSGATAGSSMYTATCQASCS
Method in brief: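 Agonism scored as increased luciferase luminescence driven by cAMP in HEK293 clones carrying GLP-1R. Cells settled 12 hours, received compound for 4-6 hr at 37 deg C, 5% CO2, and were read after 12 min detection reagent at RT.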

[4] = qHTS of Nrf2 Activators: LOPAC Validation (AID 624149)
Method in brief: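 Luciferase signal from ARE activation, read with Steady-Glo after 30 min at room temperature. Compounds were pin-transferred onto AREc32_Fluc cells (1000/well, OPTI-MEM/5% FBS, seeded overnight) and left 24 hr at 37 deg C.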

[5] = HTS Assay for Allosteric Antagonists of the Human D2 Dopamine Receptor: Hit Validation in HTRF (AID 624455);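 further: stable D1 dopamine receptor cell line scored for blocking the D1 response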
Method in brief: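 Inhibition of the D1-mediated response was measured by HTRF. Cells used were a line stably expressing the D1 dopamine receptor.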

Measured: Potency

O=C(N[C@@H](Cc1ccccc1)C(=O)CCl)OCc1ccccc1
inactive: all assays above

c1ccc2c(c1)CCC[C@H]2Nc1nc2ccccc2[nH]1
inactive: all assays above

Nc1ncnc2c1c(-c1ccc(Oc3ccccc3)cc1)cn2C1CCCC1
not listed: [1]
inactive: all other assays above
